A selection: hits, their analogues and other compounds. The true share with any hit is near 2.8%.
TWEAK Fn14 block: inhibitors of TWEAK-Fn14 signaling, primary screen, luciferase reporter cells, uHTS; inhibition, % at 10 µM; hit rate 2% among 360,000; AID 1159606, 2016; TWEAK-stimulated Fn14 reporter cells, luciferase luminescence, 8 h; in the data active = inhibition above about 50%
EWS-Fli block: EWS/Fli-driven NR0B1 reporter inhibitors, primary screen, A673 cells, NR0B1 luciferase, luminescence, MLPCN library. viability-normalised. inhibition, % at 12.6 µM. hit rate 0.67% among 350,000;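 active = mean inhibition of at least 50% after viability correction, with every replicate also passing that limit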;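 also: firefly luciferase signal divided by Alamar Blue viability fluorescence both relative to DMSO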
PAX8 reporter: inhibitors of PAX8-driven TPO luciferase reporter, primary screen, RMG-I cells, single concentration; SteadyGlo, 24 h; inhibition, % at 12.6 µM; hit rate 1.2% among 360,000; AID 652154, 2013;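 active = mean replicate inhibition at least 60% with every replicate also reaching 60%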;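 also: luciferase light reporting Pax8 driven TPO promoter activity; plate controls were median of neutral control wells for no effect and mitoxantrone controls for full effect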
LGR2 inh: inhibitors of bursicon-induced LGR2 CRE-luciferase signal, primary screen, cell-based, HEK293, CRE-luciferase reporter, bursicon stimulation. bursicon-stimulated, 4 h. inhibition, % at 9.99 µM. hit rate 0.35% among 380,000. AID 720647, 2013;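 active = drop in luminescence signal, shown as inhibition above about 50% in the replicate tests, limit read from the data, passing the limit was not always enough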;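 also: agonist challenge used bursicon conditioned medium at about half maximal strength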
TROY signal inh: inhibitors of TROY-driven NF-kB signaling, primary screen, Q293 LMP1-TROYcd cells, NF-kB luciferase, uHTS. inhibition, % at 10 µM. hit rate 0.98% among 360,000. AID 1347056, 2019. Q293 LMP1-TROYcd NF-kB luciferase reporter, 4 h;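 active = compounds whose plate-normalised and pattern-corrected inhibition of the luciferase reporter signal at the single screening dose is 50% or more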
Active calls of the source: *.

Results for C[C@@H]1CN([C@@H](C)CO)C(=O)c2cc(NC(=O)NC3CCCCC3)ccc2O[C@@H]1CN(C)S(=O)(=O)c1cn(C)cn1 ?
EWS-Fli block: 0; LGR2 inh: 4

How did COc1ccccc1NC(=O)CCCC(=O)OCC(F)(F)C(F)F do in these assays?
TWEAK Fn14 block: 63*; LGR2 inh: -8; TROY signal inh: 2

Results for C[C@]12c3[nH]c4ccc(Cl)cc4c3CCN1C(=O)[C@@H](CC(=O)NCC13CC4CC(CC(C4)C1)C3)C[C@@H]2C(=O)N1CCCCC1 ?
TWEAK Fn14 block: 61*; EWS-Fli block: -1; PAX8 reporter: -11; LGR2 inh: 7; TROY signal inh: 35

How did O=C(NCCc1ccc(F)cc1)c1coc(=O)c(Br)c1 do in these assays?
TWEAK Fn14 block: 90*; EWS-Fli block: 39; PAX8 reporter: 2; LGR2 inh: -8; TROY signal inh: -7

What do the screens show for `C[C@@H]1CCCCO[C@H](CN(C)C(=O)C2CCCCC2)[C@H](C)CN([C@H](C)CO)C(=O)c2cc(NS(=O)(=O)c3ccc(Cl)cc3)ccc2O1`?
EWS-Fli block: 17; PAX8 reporter: 67*; LGR2 inh: 18

What do the screens show for `Cc1ccc(S(=O)(=O)N(C)C[C@H]2Oc3c(NS(=O)(=O)c4ccccc4)cccc3C(=O)N([C@H](C)CO)C[C@@H]2C)cc1`?
EWS-Fli block: -15; LGR2 inh: -14

What do the screens show for `CCN(CC(=O)Nc1ccc(NC(C)=O)cc1)C(=O)c1ccc(COc2ccc(C(C)(C)C)cc2)cc1`?
TWEAK Fn14 block: 53*; EWS-Fli block: 15; PAX8 reporter: -42; LGR2 inh: -38; TROY signal inh: 33

How did CC1(C(=O)NCc2ccccc2)Cc2c(-c3cccc(C(F)(F)F)c3)ccnc2O1 (stereo not given) do in these assays?
TWEAK Fn14 block: 1; EWS-Fli block: -3; PAX8 reporter: 0; LGR2 inh: -1; TROY signal inh: 23

What do the screens show for `CCCN(C)C[C@@H]1Oc2cc(-c3ccccc3C)ccc2S(=O)(=O)N([C@H](C)CO)C[C@@H]1C`?
EWS-Fli block: 2; PAX8 reporter: 1; LGR2 inh: 0

How did CCOc1ccc(OCc2cccc(C(=O)N3CCCC3)c2)cc1 do in these assays?
TWEAK Fn14 block: -6; LGR2 inh: -32; TROY signal inh: -61

What do the screens show for `C=CC(=O)Nc1ccc(Nc2nc(NC3CCC(N(C)C)CC3)nc3c2ncn3C(C)C)cc1` (stereo not given)?
TWEAK Fn14 block: 95*; TROY signal inh: 71*

Results for O=C(OCCC12CC3CC(CC(C3)C1)C2)c1ccc(NCc2cc(O)ccc2O)cc1 ?
TWEAK Fn14 block: 98*; EWS-Fli block: 68*; PAX8 reporter: 56; LGR2 inh: -22; TROY signal inh: -3

Results for COc1ccccc1Nc1ccc2c(O)cc(S(=O)(=O)O)cc2c1 ?
TWEAK Fn14 block: 79*; EWS-Fli block: 1; PAX8 reporter: -11; LGR2 inh: -4; TROY signal inh: 17

Results for COc1ccc(C2=Nn3c(nnc3-c3ccccc3Cl)SC2)cc1OCC1CC1 ?
TWEAK Fn14 block: 32; EWS-Fli block: 32; PAX8 reporter: 56; LGR2 inh: 15; TROY signal inh: 61*

How did Fc1ccc(CSc2ccc(-c3ccco3)nn2)cc1 do in these assays?
TWEAK Fn14 block: -36; EWS-Fli block: -97; PAX8 reporter: 131*; LGR2 inh: 15; TROY signal inh: -47

How did COc1ccc(C(=O)Nn2c(SCC(=O)NCC3CCCO3)nc3ccccc3c2=O)cc1 (stereo not given) do in these assays?
TWEAK Fn14 block: 95*; PAX8 reporter: 58; TROY signal inh: 78*

How did COc1ccc2c3c([nH]c2c1)[C@@H](CO)N(Cc1ccccn1)CC31CCN(C(C)=O)CC1 do in these assays?
EWS-Fli block: 12; LGR2 inh: -11

What do the screens show for `COc1ccccc1NC(=O)COc1ccc(/C=N/NC(=O)CSCc2ccc(Cl)cc2)cc1`?
TWEAK Fn14 block: 33; TROY signal inh: 51*

How did CCCNC(=O)N1C[C@H](O)COC[C@H]2O[C@H](CC(=O)N3CCCCC3)CC[C@@H]21 do in these assays?
EWS-Fli block: -4; PAX8 reporter: -5; LGR2 inh: 24

How did CNC[C@H]1Oc2ncc(C#CC3CCCC3)cc2C(=O)N([C@@H](C)CO)C[C@H]1C do in these assays?
EWS-Fli block: -31; PAX8 reporter: -22; LGR2 inh: -1

Results for Cc1ccc(NC(=O)N2CCCc3ccccc32)cc1 ?
TWEAK Fn14 block: -11; EWS-Fli block: -30; PAX8 reporter: -76; LGR2 inh: -79; TROY signal inh: -5

Results for CCCc1nnc(NC(=O)C(=O)NCCN(CC)CC)s1 ?
TWEAK Fn14 block: 19; EWS-Fli block: -17; PAX8 reporter: -10; TROY signal inh: 54*

Results for Cc1nc2ccc(NC(=O)CCS(=O)(=O)c3ccccc3)cc2s1 ?
TWEAK Fn14 block: -37; EWS-Fli block: -54; PAX8 reporter: -37; LGR2 inh: -18; TROY signal inh: -35

How did C=CCNc1nc(NCc2ccc(NC(C)=O)cc2)c2sc(-c3ccccc3)cc2n1 do in these assays?
TWEAK Fn14 block: -269; EWS-Fli block: 29; PAX8 reporter: 20; LGR2 inh: 22; TROY signal inh: -91

What do the screens show for `O=C(CCc1ccccc1)NC(NC(=S)Nc1cccc(Cl)c1)C(Cl)(Cl)Cl` (stereo not given)?
TWEAK Fn14 block: -7; EWS-Fli block: 0; LGR2 inh: 5; TROY signal inh: 15

Results for COc1ccc(Nc2nc(N)c([N+](=O)[O-])c(N3CCOCC3)n2)cc1 ?
TWEAK Fn14 block: 10; EWS-Fli block: 5; PAX8 reporter: 10; LGR2 inh: 0; TROY signal inh: 21

Results for C[C@@H]1CN([C@@H](C)CO)C(=O)Cc2cc(NC(=O)C3CC3)ccc2O[C@H]1CN(C)Cc1ccc(-c2ccccc2)cc1 ?
EWS-Fli block: 8; PAX8 reporter: 91*; LGR2 inh: -14

How did C[C@H](CO)N1C[C@H](C)[C@@H](CN(C)S(C)(=O)=O)Oc2ncc(C#CC3CC3)cc2C1=O do in these assays?
EWS-Fli block: -5; LGR2 inh: 11

How did COc1ccccc1/C=C/C(=O)c1c2c(c(C)[nH]c1=O)CCCC2 do in these assays?
TWEAK Fn14 block: 86*; EWS-Fli block: 15; LGR2 inh: 56*; TROY signal inh: 35

How did COCC#Cc1cnc2c(c1)C(=O)N([C@H](C)CO)C[C@@H](C)[C@H](CN(C)C(=O)c1cccnc1)O2 do in these assays?
EWS-Fli block: -11; LGR2 inh: 5

High-throughput results: PubChem, several laboratories
